Values joined by “and” are separate entries in the source; they are usually repeats but may differ in a detail not shown here. Equal entries are not always repeated. Hit rate of the full screen: of about 5,500 compounds, about 2,000 (36%) were called active. Another 18% or so got no clear call; they are omitted. No stated cut-off is given here; in the data, active means normalized growth mostly below about 0.91 (no sharp cut-off); inconclusive means no clear call, values can overlap the other calls; inactive means mostly above about 0.92. This is one part of the list.
Test: chemical genetic growth profiling, strain panel (AID 1159580);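 further: tested at 20 µM; growth read once vehicle control cultures reached saturation at 30 °C; 1 = growth at the plate median or of vehicle wells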
Conditions: S. cerevisiae deletion strains, growth OD

Measured: normalized growth

O=[N+]([O-])c1ccc(O)c([N+](=O)[O-])c1
0.801 (inactive) and 0.3 (active): locus YJL095W, strain BCK1, stronger effect = lower value
active: locus YAL013W, strain DEP1, stronger effect = lower value 0.837 | locus YAL021C, strain ccr4, stronger effect = lower value 0.869 | locus YAL026C, strain drs2, stronger effect = lower value 0.776 | locus YAL030W, strain snc1, stronger effect = lower value 0.812 | locus YBL061C, strain skt5, stronger effect = lower value 0.832 | locus YBR009C, strain hhf1, stronger effect = lower value 0.823 | locus YBR021W, strain FUR4, stronger effect = lower value 0.647 | locus YBR023C, strain chs3, stronger effect = lower value 0.88 | locus YBR171W, strain sec66, stronger effect = lower value 0.799 | locus YBR229C, strain ROT2, stronger effect = lower value 0.839 | locus YBR231C, strain swc5, stronger effect = lower value 0.851 | locus YBR279W, strain paf1, stronger effect = lower value 0.817 | locus YCL011C, strain gbp2, stronger effect = lower value 0.807 | locus YCL016C, strain dcc1, stronger effect = lower value 0.873 | locus YCL029C, strain bik1, stronger effect = lower value 0.693 | locus YCL069W, strain vba3, stronger effect = lower value 0.775 | locus YCR088W, strain abp1, stronger effect = lower value 0.775 | locus YDL005C, strain med2, stronger effect = lower value 0.875 | locus YDL040C, strain nat1, stronger effect = lower value 0.848 | locus YDL101C, strain DUN1, stronger effect = lower value 0.877 | locus YDL134C, strain PPH21, stronger effect = lower value 0.796 | locus YDL185W, strain tfp1, stronger effect = lower value 0.109 | locus YDL192W, strain arf1, stronger effect = lower value 0.759 | locus YDR001C, strain nth1, stronger effect = lower value 0.766 | locus YDR101C, strain arx1, stronger effect = lower value 0.686 | locus YDR150W, strain NUM1, stronger effect = lower value 0.788 | locus YDR159W, strain sac3, stronger effect = lower value 0.677 | locus YDR162C, strain NBP2, stronger effect = lower value 0.785 | locus YDR297W, strain sur2, stronger effect = lower value 0.826 | locus YDR318W, strain mcm21, stronger effect = lower value 0.727 | locus YDR334W, strain swr1, stronger effect = lower value 0.742 | locus YDR335W, strain msn5, stronger effect = lower value 0.798 | locus YDR388W, stronger effect = lower value 0.694 | locus YDR392W, strain spt3, stronger effect = lower value 0.674 | locus YDR502C, strain sam2, stronger effect = lower value 0.735 | locus YEL003W, strain gim4, stronger effect = lower value 0.829 | locus YEL037C, strain rad23, stronger effect = lower value 0.797 | locus YEL061C, strain CIN8 (second series), stronger effect = lower value 0.794 | locus YEL061C, strain CIN8, stronger effect = lower value 0.817 | locus YER015W, strain faa2, stronger effect = lower value 0.795 | locus YER016W, strain bim1, stronger effect = lower value 0.89 | locus YER110C, stronger effect = lower value 0.64 | locus YER111C, strain swi4, stronger effect = lower value 0.79 | locus YER155C, strain BEM2 (second series), stronger effect = lower value 0.615 | locus YER155C, strain BEM2, stronger effect = lower value 0.63 | locus YER167W, strain BCK2, stronger effect = lower value 0.76 | locus YFR010W, strain ubp6, stronger effect = lower value 0.861 | locus YGL078C, strain dbp3, stronger effect = lower value 0.252 | locus YGL086W, strain mad1, stronger effect = lower value 0.779 | locus YGL167C, strain pmr1, stronger effect = lower value 0.84 | locus YGL173C, strain kem1, stronger effect = lower value 0.822 | locus YGL227W, strain vid30, stronger effect = lower value 0.743 | locus YGL240W, strain doc1, stronger effect = lower value 0.739 | locus YGL248W, strain PDE1, stronger effect = lower value 0.81 | locus YGL253W, strain hxk2, stronger effect = lower value 0.717 | locus YGR078C, strain PAC10, stronger effect = lower value 0.789 | locus YGR135W, strain pre9, stronger effect = lower value 0.76 | locus YGR252W, strain gcn5, stronger effect = lower value 0.709 | locus YHR027C, strain rpn1, stronger effect = lower value 0.814 | locus YHR079C, strain IRE1 (second series), stronger effect = lower value 0.665 | locus YHR079C, strain IRE1, stronger effect = lower value 0.254 | locus YHR094C, strain hxt1, stronger effect = lower value 0.681 | locus YHR129C, strain ARP1, stronger effect = lower value 0.738 | locus YHR142W, strain chs7, stronger effect = lower value 0.792 | locus YHR200W, strain rpn10, stronger effect = lower value 0.736 | locus YIL066C, strain RNR3, stronger effect = lower value 0.794 | locus YIL125W, strain kgd1, stronger effect = lower value 0.211 | locus YIR030C, strain dcg1, stronger effect = lower value 0.694 | locus YJL092W, strain hpr5, stronger effect = lower value 0.759 | locus YJL095W, strain BCK1 (second series), stronger effect = lower value 0.834 | locus YJL115W, strain asf1, stronger effect = lower value 0.757 | locus YJL129C, strain trk1, stronger effect = lower value 0.694 | locus YJL134W, strain LCB3, stronger effect = lower value 0.777 | locus YJL154C, strain vps35, stronger effect = lower value 0.773 | locus YJL164C, strain tpk1, stronger effect = lower value 0.863 | locus YJL166W, strain qcr8, stronger effect = lower value 0.85 | locus YJL168C, strain set2, stronger effect = lower value 0.719 | locus YJL187C, strain SWE1 (second series), stronger effect = lower value 0.825 | locus YJL187C, strain SWE1, stronger effect = lower value 0.842 | locus YJR066W, strain TOR1, stronger effect = lower value 0.254 | locus YJR075W, strain HOC1, stronger effect = lower value 0.824
inactive: locus YDL035C, strain GPR1, stronger effect = lower value 0.871 | locus YDL074C, strain BRE1, stronger effect = lower value 0.824 | locus YDR069C, strain doa4, stronger effect = lower value 0.936 | locus YDR137W, strain rgp1, stronger effect = lower value 0.915 | locus YDR195W, strain ref2 0.927 | locus YGR229C, strain SMI1, stronger effect = lower value 0.81 | locus YHR013C, strain ard1, stronger effect = lower value 0.981 | locus YIL073C, strain SPO22, stronger effect = lower value 0.986 | locus YJR043C, strain POL32, stronger effect = lower value 0.892
